The panel holds about 83,000 compounds, 20% with a hit somewhere; the sample as a whole holds those more often.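 A percent growth of 40 corresponds to 60% growth inhibition; 0 means no net growth; -100 means all cells died. Active threshold: below 10.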 Unmarked numbers belong to inactive results. Active and inactive are the calls of the source.

The assay has as its system MDA-MB-231 breast. Briefly: NCI-60 one-dose screen, 48 h (100 = growth as untreated, 0 = no growth, -100 = all killed). Conditions: 10 µM unless noted.
Regarding `CC(C)CCC1(CCCl)C(=O)NC(=O)NC1=O`, the growth was 101%. With `C[C@@]1(CCCCCCCCCc2ccc(O)cc2)C[C@]2(C)OC(=O)C[C@@H]2OO1` the figure was 105%; with `COC(=O)[C@@H](C)C[C@H](Cc1ccccc1)NC(=O)c1nc([C@@H](C[C@H](C(C)C)N(C)C(=O)[C@@H](NC(=O)[C@H]2CCCN2C)C(C)C)OC(C)=O)sc1C`, 14.1%; with `CCOP(=O)(NC[C@H]1O[C@](O)(CO)[C@@H](O)[C@@H]1O)OCC`, 94.3%. `O=C1CN=C(c2ccc(Cl)cc2)c2sccc2N1`: the growth is 100%. Take `COP(=O)(OC)C(O)c1ccc(Cl)cc1` (centres undefined): the growth was 123%.

For `CNC(=O)Oc1ccc(N(C)C)cc1C(C)C`, the growth is 103%. Consider `CO[C@H](C(=O)O)[C@@H]1Cc2cc3cc(OC4CC(OC5CC(O)C(O)C(C)O5)C(O)C(C)O4)c(C)c(O)c3c(O)c2C(=O)[C@H]1OC1CC(OC2CC(OC3CC(C)(O)C(O)C(C)O3)C(O)C(C)O2)C(O)C(C)O1` (some centres undefined), for which the growth is 19.9%. Turning to `CCOC(=O)N[C@H]1CCc2c(Br)c(OC)c(OC)c(OC)c2-c2ccc(SC)c(=O)cc21`, the growth was -7.24% (active). Consider `Cc1cnc(/C=C/C(=O)O)cc1-c1cc2c(cc1C)C(C)(C)CCC2(C)C`, for which the growth is 80.9%. As to `CC1=C(CNO)C2=C(C)C3(CC3)[C@@](C)(O)C(=O)C2=C1`, the growth was 10.3%. In the case of `CC12CC=CCC1CCC1C2CCC2(C)C(c3ccc(=O)oc3)CCC12O` (centres undefined) it was -4.41% (active); in that of `Fc1c[c-]c(-c2ccccn2)c(F)c1.[CH3-].[Pt+2].c1ccc([PH+](c2ccccc2)c2ccccn2)cc1`, -70.6% (active). As to `CN[C@@]1(c2ccccc2Cl)CCCC[C@@H]1NCC1CCCO1` (some centres undefined), the growth is 105%. For `CC(C)=CC1C(C(=O)OCc2cccc(Oc3ccccc3)c2)C1(C)C` (centres undefined), the growth was 90.2%. With `CCCCCCCC[n+]1ccc2ccccc2c1` the figure was 67%. With `COC(=O)[C@@H](C)C[C@H](Cc1ccccc1)NC(=O)c1csc([C@@H](C[C@H](C(C)C)N(C)C(=O)C2(NC(=O)[C@H]3CCCCN3C)CC2)OC(C)=O)n1` the figure was 13.4%.

Consider `CC(=O)c1ccc(C(=O)NCC2CCC3(CC2)OOC2(CCCCC2)OO3)cc1`, for which the growth was 70.9%. As for `COC(=O)[C@@H](C[C@H](Cc1ccccc1)NC(=O)c1csc([C@@H](C[C@H](C(C)C)N(C)C(=O)[C@@H](NC(=O)[C@H]2CCCCN2C)C(C)C)OC(C)=O)n1)NC(=O)OCc1ccccc1`, the growth was 18.6% [9.5 µM].

(Values after PubChem BioAssay (NCI).)
